{
  "source": "PubChem BioAssay AID686940",
  "about": "(The Scripps Research Institute Molecular Screening Center, 2013)",
  "note": "Screen size: about 370,000 compounds; about 2,600 (0.7%) were called active. What follows is part of a selection rich in actives, with near analogues and random picks from the rest. Values without a mark were called inactive.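 How the source made its calls: active means inhibition above a per-plate cutoff, mean inhibition of test wells between control levels plus 3 SD (cut at about 38% in these data); inactive means the rest.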",
  "data": [
    {"target": "COUP transcription factor 2 (Homo sapiens) (UniProt P24468)", "sequence (P24468 whole entry, looked up)": "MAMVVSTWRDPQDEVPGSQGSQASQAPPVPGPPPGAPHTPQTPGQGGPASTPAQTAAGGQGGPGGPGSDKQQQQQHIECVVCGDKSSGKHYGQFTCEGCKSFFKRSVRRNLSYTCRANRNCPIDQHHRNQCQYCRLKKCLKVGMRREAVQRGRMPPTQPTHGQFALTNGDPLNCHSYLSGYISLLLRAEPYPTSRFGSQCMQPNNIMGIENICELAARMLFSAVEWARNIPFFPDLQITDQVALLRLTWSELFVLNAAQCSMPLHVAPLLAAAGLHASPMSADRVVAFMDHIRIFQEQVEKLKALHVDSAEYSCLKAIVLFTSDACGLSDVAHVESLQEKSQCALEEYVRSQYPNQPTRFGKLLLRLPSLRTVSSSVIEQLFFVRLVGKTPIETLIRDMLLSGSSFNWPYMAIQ", "test": "NR2F2 transcriptional activity inhibitors, primary screen, cell-based, luciferase reporter, HEK293T, luminescence (AID 686940);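 further: cells cotransfected with COUP-TFII expression vector driving the NGFI-A reporter; 0% = median of COUP-TF2 test wells and 100% = reporter-only cells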", "settings": "HEK293T NGFI-A luciferase reporter, at 8.6 µM, hits give high values", "values": [
      {"smiles": "COc1ccc(C(=O)CSc2nnc(-c3cnccn3)n2-c2ccc(C)cc2)cc1", "inhibition": "3.51%"},
      {"smiles": "COc1ccc(S(=O)(=O)N2CCCC(C(=O)N3CCN(C)CC3)C2)cc1C", "note": "(stereo not drawn)", "inhibition": "-0.76%"},
      {"smiles": "COc1cccc(N(C)C(=O)[C@@H](C)[C@@H](O)c2ccc3ccccc3c2)c1", "inhibition": "-11.8%"},
      {"smiles": "C[C@H](C(=O)N(C)c1ccccc1)[C@@H](O)c1ccc2ccccc2c1", "inhibition": "10.2%"},
      {"smiles": "COc1ccccc1CNC(=O)c1ccc(Cl)c(S(=O)(=O)N2CCCC2)c1", "inhibition": "0.19%"},
      {"smiles": "O=C(CNS(=O)(=O)c1ccccc1F)N1CCN(c2ccccn2)CC1", "inhibition": "8.7%"},
      {"smiles": "Cc1ccc(-n2nc3c(=O)n(C(C)C(=O)NCc4ccc5c(c4)OCO5)nc(C)c3c2C)cc1", "note": "(stereo not drawn)", "inhibition": "48.1% (active)"},
      {"smiles": "CCOc1ccc(-n2c(SCC(=O)Nc3cc(C)c(NC(=O)c4ccccc4)cc3OC)nnc2-c2cccs2)cc1", "inhibition": "27.9%"},
      {"smiles": "CCCCCc1c(-c2ccc(OC)c(OC)c2)ncn1CCc1ccccc1OC", "inhibition": "57% (active)"},
      {"smiles": "c1ccc(Cc2ccc(OCCn3ccnc3)cc2)cc1", "inhibition": "54.5% (active)"},
      {"smiles": "O=C(Nc1cc(Cl)cc(Cl)c1)OCCN1CCCC12CCC(c1ccccc1)CC2", "note": "(stereo not drawn)", "inhibition": "2%"},
      {"smiles": "C#CCN([C@H](C(=O)OC)C(C)CC)S(=O)(=O)c1ccccc1Br", "note": "(stereo partly drawn)", "inhibition": "-21.6%"},
      {"smiles": "O=C(Nc1ccc(N2CCOCC2)c(Cl)c1)c1ccc(S(=O)(=O)N2CCOCC2)cc1", "inhibition": "6.88%"},
      {"smiles": "CCOC(=O)N1CCN(C(=O)C2CCN(Cc3ccc(OC)cc3OC)CC2)CC1", "inhibition": "5.07%"},
      {"smiles": "CCOC(=O)[C@]12CCCC=C1N(Cc1ccc(OC)cc1)C(=O)[C@@H]2CC(=O)N1CCOCC1", "inhibition": "11.8%"},
      {"smiles": "Cc1ccc(-c2nnc(SCC(=O)Nc3ccc(Oc4ccccc4)cc3)n2Cc2ccco2)cc1", "inhibition": "13.6%"},
      {"smiles": "Cc1ccc(CNC(=O)Nc2nnc([C@H]3C[C@H](O)[C@@H](CO)O3)s2)cc1", "inhibition": "46.9% (active)"},
      {"smiles": "O=C(NCc1cccs1)C1CCCN(S(=O)(=O)c2ccc([N+](=O)[O-])cc2)C1", "note": "(stereo not drawn)", "inhibition": "-10.3%"},
      {"smiles": "CCOC(=O)[C@]12CCCCC/C=C\\1N(Cc1ccc(OC)cc1)C(=O)[C@H]2CC(=O)NCCCN1CCCC1=O", "inhibition": "1.89%"},
      {"smiles": "CC1(C(=O)NS(=O)(=O)c2ccccc2)CCN1C(=O)Cc1ccc(-c2ccccc2)cc1", "note": "(stereo not drawn)", "inhibition": "-9.63%"},
      {"smiles": "CCCCC(=O)N[C@@H]1CC[C@@]23CCCN2C(=O)CCC[C@H]3[C@H]1C", "inhibition": "-2.57%"},
      {"smiles": "COc1cc(C(=O)NCC(=O)N2CC=C(c3ccccc3)CC2)cc(OC)c1OC", "inhibition": "9.83%"},
      {"smiles": "O=C1NC[C@H](CCCCN2C[C@H](Cc3ccccc3)N(Cc3ccccc3)C(=O)C2=O)N(CCc2ccc(O)cc2)C1=O", "inhibition": "-7.95%"},
      {"smiles": "COCC(C)n1c(SCC(=O)NC2CCCCC2C)nc2ccccc2c1=O", "note": "(stereo not drawn)", "inhibition": "1.47%"},
      {"smiles": "CN1CCN(Cc2nc3cc(NC(=O)COc4ccc([N+](=O)[O-])cc4)ccc3n2C)CC1", "inhibition": "10.4%"},
      {"smiles": "Cc1ccc(C)c(S(=O)(=O)N2CCN(c3ncnc4sccc34)CC2)c1", "inhibition": "61.2% (active)"},
      {"smiles": "Cc1ccc(NC(=S)NNC(=O)CSc2nnc(SCc3ccccc3Cl)s2)cc1", "inhibition": "9.26%"},
      {"smiles": "CCC(NC(=O)C1C2C=CC3(CN(Cc4ccccc4)C(=O)C13)O2)c1ccccc1", "note": "(stereo not drawn)", "inhibition": "8.47%"},
      {"smiles": "CCn1c(=O)n2n(c1=O)[C@@]1(C=C3CCCC[C@H]32)N=C(NC(=O)c2ccccc2)N(Cc2ccccc2)[C@H]1Cc1ccccc1", "inhibition": "22.3%"},
      {"smiles": "O=[N+]([O-])c1ccc(N2CCN(c3ccc(F)cc3)CC2)cn1", "inhibition": "-9.2%"},
      {"smiles": "C=CCN1C(=O)[C@@H](CC(=O)N2CCN(C(=O)c3ccco3)CC2)[C@]2(C(=O)OC)CCCCC=C12", "inhibition": "-0.82%"},
      {"smiles": "CC1CCN(c2ccc(C(=O)O)cc2NS(=O)(=O)c2ccc(Br)s2)CC1", "inhibition": "-3.26%"},
      {"smiles": "CCN(CC)C(=O)CC[C@@H]1CC[C@]2(CCCN(S(=O)(=O)C3CCCCC3)C2)O1", "inhibition": "10.7%"},
      {"smiles": "C=CCN1C(C(=O)OC)CN(Cc2cn(Cc3ccccc3)nn2)CCS1(=O)=O", "note": "(stereo not drawn)", "inhibition": "-8.52%"},
      {"smiles": "COc1ccc(NC(=O)C2(C)Cc3c(-c4cccc(NC(C)=O)c4)ccnc3O2)cc1OC", "note": "(stereo not drawn)", "inhibition": "-4.02%"},
      {"smiles": "COC(=O)C1CN(Cc2ccc(F)cc2)CCS(=O)(=O)N1Cc1ccc(Cl)cc1", "note": "(stereo not drawn)", "inhibition": "7.77%"},
      {"smiles": "C=CCN1C(=O)[C@@H](CC(=O)NCC2CCCCC2)[C@]2(C(=O)OC)CCCCC=C12", "inhibition": "2.77%"},
      {"smiles": "COC(=O)[C@]12C[C@H](CC(=O)NCc3cccc4ccccc34)C(=O)N(CCc3ccc(OC)c(OC)c3)C1=C[C@H](C1CCCC1)O[C@@H]2C", "inhibition": "13.6%"},
      {"smiles": "O=S(=O)(c1ccc2c(c1)OCCCO2)N1CCN(S(=O)(=O)c2c(F)cccc2F)CC1", "inhibition": "9.89%"},
      {"smiles": "CCN(CC)S(=O)(=O)c1ccc(N(C)Cc2ccc(C(F)(F)F)cc2)nc1", "inhibition": "41.6% (active)"},
      {"smiles": "CC(C)(CNC(=O)c1ccc(Cl)c(S(=O)(=O)N2CCc3ccccc3C2)c1)N1CCOCC1", "inhibition": "65% (active)"},
      {"smiles": "CCOC(=O)N1CCN(C(=O)C[C@@H]2C(=O)N(CCc3ccc(Cl)cc3)C3=CCCC[C@]32C(=O)OCC)CC1", "inhibition": "45.6% (active)"},
      {"smiles": "COC(=O)c1cccc(Cn2ccc3ccc(-c4ccc5ccn(C(=O)c6ccccc6C)c5c4)cc32)c1", "inhibition": "-1.59%"},
      {"smiles": "O=C(NCCSCc1ccccc1)c1ccc(Cl)c(S(=O)(=O)N2CCOCC2)c1", "inhibition": "11%"},
      {"smiles": "O=C(CSc1nnc(-c2cccc(Cl)c2)n1Cc1ccco1)Nc1ccc(OCc2ccccc2)cc1", "inhibition": "-14.7%"},
      {"smiles": "C=CCSc1nsc(NC(=O)Nc2cccc(C(C)=O)c2)n1", "inhibition": "38.1% (active)"},
      {"smiles": "O=C(c1c[nH]c2ccccc12)N1CCC(Oc2cccnc2)CC1", "inhibition": "-3.41%"},
      {"smiles": "C[C@H]1CCC/C=C/C(=O)c2c(O)cc(O)cc2CC(=O)O1", "inhibition": "38.3% (active)"},
      {"smiles": "CCCC[C@H]1C2CC(OC(=O)NCc3ccccc3)C(C2)[C@H]2CCCCN21", "note": "(stereo partly drawn)", "inhibition": "2.27%"},
      {"smiles": "CCc1ccc(N(CC)c2ncnc3nc[nH]c23)cc1", "inhibition": "39.6% (active)"},
      {"smiles": "CN1[C@H](Cc2ccccc2)COc2cccc(N3CCSCC3)c2S1(=O)=O", "inhibition": "5.38%"},
      {"smiles": "Cc1cc(C(=O)NC2CCCc3c2cnn3-c2cccc(C)c2C)c(C)o1", "note": "(stereo not drawn)", "inhibition": "44.6% (active)"},
      {"smiles": "CC(=O)Nc1c(-c2ccc(C)cc2)nc2ccc(Cl)cn12", "inhibition": "-17.9%"},
      {"smiles": "Cc1ccc2nc(-c3ccccc3)c(CC3CCCCC3)n2c1", "inhibition": "-52.4%"},
      {"smiles": "COc1ccc(C(=O)OCCN(C)C2CN(Cc3cn(Cc4cccc(C)c4)nn3)S(=O)(=O)C2)cc1OC", "note": "(stereo not drawn)", "inhibition": "-14.5%"},
      {"smiles": "CCCCNC(=O)C[C@H]1C[C@@]2(C(=O)OC)C(=C[C@H](COCc3ccccc3)O[C@@H]2C)N(Cc2ccc(Cl)cc2Cl)C1=O", "inhibition": "1.56%"},
      {"smiles": "COc1ccccc1CNCc1cccs1", "inhibition": "9.93%"},
      {"smiles": "COc1cc(F)ccc1-c1cc(C(=O)NCC2CCCCC2)[nH]n1", "inhibition": "-27.9%"},
      {"smiles": "CN(CCc1ccccc1)C(=O)c1cccc(NC(=O)Cc2cccc(NC(=O)C3CCCN(C(=O)C4CCC4)C3)c2)c1", "note": "(stereo not drawn)", "inhibition": "9.42%"},
      {"smiles": "Cc1cccc(NC(=O)C[C@H]2CC[C@H]3[C@@H](COc4ccc(NC(=O)Nc5ccccc5)cc4C(=O)N3C)O2)c1", "inhibition": "-4.77%"},
      {"smiles": "O=C(OC12CCCN(C1)/C(=C/c1ccccc1)C2)c1ccco1", "note": "(stereo not drawn)", "inhibition": "-14.4%"},
      {"smiles": "O=C(CCS(=O)(=O)c1ccccc1)Nc1ccc(Cl)c(Cl)c1", "inhibition": "-30.7%"},
      {"smiles": "COc1ccc(CNC(=O)C(C)n2nc(C)c3c(C)n(-c4ccccc4)nc3c2=O)c(OC)c1", "note": "(stereo not drawn)", "inhibition": "10.4%"},
      {"smiles": "CN(Cc1cccnc1)C(=O)c1cc(COc2ccc3ncccc3c2)on1", "inhibition": "64.7% (active)"},
      {"smiles": "CCOC(=O)[C@@]12CCC3=C1N(CCC3)C(=O)[C@H](CC(=O)N1CCN(C(=O)c3ccco3)CC1)C2", "inhibition": "0.9%"},
      {"smiles": "COc1ccccc1C(=O)NC1CCCCN(C(C)C)C1=O", "note": "(stereo not drawn)", "inhibition": "2.43%"},
      {"smiles": "COCC1CCCCN1C(=O)c1cc(COc2ccc(C)c(C)c2)on1", "note": "(stereo not drawn)", "inhibition": "-30%"},
      {"smiles": "Cc1ccc2nc(-c3ccc(Br)cc3)cn2c1", "inhibition": "46.6% (active)"},
      {"smiles": "CCCS(=O)(=O)N1CCC(CCOc2ccccc2)(C(=O)OCC)CC1", "inhibition": "12%"},
      {"smiles": "O=C1C=C(c2cccc(Cl)c2O)C[C@@H](c2ccc(F)cc2)C1", "inhibition": "4.63%"},
      {"smiles": "Cc1ccc(F)cc1NC(=O)Cc1nn(C)c(=O)c2ccccc12", "inhibition": "54.3% (active)"},
      {"smiles": "COc1ccc(Nc2ncnc3ccc(Br)cc23)c(OC)c1", "inhibition": "39.9% (active)"},
      {"smiles": "CCOc1ccc(N(CC(=O)Nc2c(C)n(C)n(-c3ccccc3)c2=O)S(=O)(=O)c2ccc(Cl)s2)cc1", "inhibition": "-10%"},
      {"smiles": "COc1ccc(-c2nc3ccc(Br)cn3c2Cc2ccc(C)cc2)cc1OC", "inhibition": "-32.3%"},
      {"smiles": "O=C(CNC(=O)c1ccccc1)OC(C(=O)Nc1cc([N+](=O)[O-])ccc1F)c1ccccc1", "note": "(stereo not drawn)", "inhibition": "1.21%"},
      {"smiles": "CCOC(=O)[C@]12CCCCC/C=C\\1N(Cc1ccc(OC)cc1)C(=O)[C@H]2CC(=O)NCc1ccc(C)o1", "inhibition": "-9.71%"},
      {"smiles": "COc1ccc(C(=O)NC2CC(C)(C)Cc3c2cnn3-c2ccccc2)c(OC)c1", "note": "(stereo not drawn)", "inhibition": "-0.91%"},
      {"smiles": "S=c1c2[nH]cnc2ncn1CCSc1ncnc2nc[nH]c12", "inhibition": "3.01%"},
      {"smiles": "O=C1CCC2(CCC(c3ccc(Cl)cc3)CC2)N1CCO", "note": "(stereo not drawn)", "inhibition": "20.9%"},
      {"smiles": "CC(C)OCCCNc1ncnc2c1[nH]c1ccc(F)cc12", "inhibition": "62.2% (active)"},
      {"smiles": "O=C(NCc1ccc(Cl)cc1)C1CCCN(c2nc3ccccc3o2)C1", "note": "(stereo not drawn)", "inhibition": "18.9%"},
      {"smiles": "CCCNC(=O)C1(C)CCN1C(=O)Cc1ccc(-c2ccccc2)cc1", "note": "(stereo not drawn)", "inhibition": "27.8%"},
      {"smiles": "CC(=O)Nc1nc2ncccn2c1-c1ccc(C(F)(F)F)cc1", "inhibition": "4.78%"},
      {"smiles": "CCCCc1c(-c2ccc(Cl)cc2)ncn1CCc1ccccc1OC", "inhibition": "11.8%"},
      {"smiles": "Cc1ccc(NC(=O)CN(C)Cc2ccc(F)cc2)c([N+](=O)[O-])c1", "inhibition": "-11.4%"},
      {"smiles": "Cc1nn(CC(=O)N2CCCCC2)c(=O)c2nn(-c3ccccc3)c(C)c12", "inhibition": "-1.99%"},
      {"smiles": "CCN(CC)S(=O)(=O)c1ccc(N(C)CCc2ccc(OC)c(OC)c2)nc1", "inhibition": "-0.82%"},
      {"smiles": "CCOC(=O)c1csc(NC(=O)C2CCCN(S(=O)(=O)c3ccc(Cl)s3)C2)n1", "note": "(stereo not drawn)", "inhibition": "22.3%"}
    ]}
  ]
}
